Reference: PubChem BioAssay (NCATS)
Inconclusive results are not listed. Calls of active or inactive are those of the source. Unless noted, calls follow the shape of the full dose curve.

Legend:
[1] = qHTS for Inhibitors of the Functional Ribonucleoprotein Complex (vRNP) of Lassa (LASV) Arenavirus: LASV Primary Screen - GLuc reporter signal (AID 1347082; calls by dose curve; tested in HEK293 reporter line; also: nearly all actives have a fitted effect of over 60% in size)
[2] = qHTS for Inhibitors of the Functional Ribonucleoprotein Complex (vRNP) of Lassa (LASV) Arenavirus: Viability assay - alamar blue signal for LASV Primary Screen (AID 1347083; calls by dose curve; tested in HEK293 reporter line; also: nearly all actives have a fitted effect of over 80% in size)
[3] = qHTS for Inhibitors of the Functional Ribonucleoprotein Complex (vRNP) of Lymphocytic Choriomeningitis Arenaviruses (LCMV): Viability assay - alamar blue signal for LCMV Primary Screen (AID 1347085; calls by dose curve; tested in HEK293 reporter line; also: nearly all actives have a fitted effect of over 80% in size)
[4] = target: Nucleoprotein (Lymphocytic choriomeningitis virus (strain Armstrong)) (UniProt P09992); assay: qHTS for Inhibitors of the Functional Ribonucleoprotein Complex (vRNP) of Lymphocytic Choriomeningitis Arenaviruses (LCMV): LCMV Primary Screen - GLuc reporter signal (AID 1347086); also: nearly all actives have a fitted effect of over 70% in size
% is scaled to controls: 0 for no effect and ±100 for the full control effect.
Also: series mostly up to about 57 µM.

Sequence of Nucleoprotein (Lymphocytic choriomeningitis virus (strain Armstrong)) (P09992 whole entry, looked up): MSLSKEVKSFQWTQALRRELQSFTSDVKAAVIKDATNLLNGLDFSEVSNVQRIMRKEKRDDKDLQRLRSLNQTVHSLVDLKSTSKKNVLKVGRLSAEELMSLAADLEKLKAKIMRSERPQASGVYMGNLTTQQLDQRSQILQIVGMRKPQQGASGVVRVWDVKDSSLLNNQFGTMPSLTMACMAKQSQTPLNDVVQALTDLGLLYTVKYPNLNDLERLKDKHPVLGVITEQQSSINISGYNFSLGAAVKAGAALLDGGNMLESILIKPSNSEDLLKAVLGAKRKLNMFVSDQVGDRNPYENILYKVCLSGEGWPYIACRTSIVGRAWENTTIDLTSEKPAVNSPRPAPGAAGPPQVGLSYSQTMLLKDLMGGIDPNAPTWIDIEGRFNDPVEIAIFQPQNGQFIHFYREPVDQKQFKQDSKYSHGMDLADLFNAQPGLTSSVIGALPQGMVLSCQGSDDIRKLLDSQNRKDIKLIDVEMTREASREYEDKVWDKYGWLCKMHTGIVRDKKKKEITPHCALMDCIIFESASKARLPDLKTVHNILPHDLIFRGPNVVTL

Cc1cc(C(C)(C)C)c(O)c(C(C)(C)C)c1
inactive: Potency [1] | Potency [2] | Potency [3] | Potency [4]

CN1CCC(N(Cc2cccs2)c2ccccc2)CC1
inactive: Potency [1] | Potency [2] | Potency [3] | Potency [4]

CCOc1ccc2nc(S(N)(=O)=O)sc2c1
inactive: Potency [1] | Potency [2] | Potency [3] | Potency [4]

CCOC(=O)n1ccn(C)c1=S
inactive: Potency [1] | Potency [2] | Potency [3] | Potency [4]

NC1=NCC2c3ccccc3Cc3ccccc3N12 (stereo not drawn)
inactive: Potency [1] | Potency [2] | Potency [3] | Potency [4]

N=C(N)c1ccc(OCCCOc2ccc(C(=N)N)cc2)cc1
inactive: Potency [1] | Potency [2] | Potency [3] | Potency [4]

O=C(COc1ccc(Cl)cc1)N1CCN(Cc2ccc3c(c2)OCO3)CC1
inactive: Potency [1] | Potency [2] | Potency [3] | Potency [4]

NCc1ccccc1Sc1ccccc1CO
inactive: Potency [1] | Potency [2] | Potency [3] | Potency [4]

Clc1ccc(C(Cn2ccnc2)OCc2c(Cl)cccc2Cl)c(Cl)c1 (stereo not drawn)
inactive: Potency [1] | Potency [2] | Potency [3] | Potency [4]

C[C@@H]1C[C@H]2[C@@H]3CCC4=CC(=O)C=C[C@]4(C)[C@@]3(F)[C@@H](O)C[C@]2(C)[C@@]1(O)C(=O)COC(=O)c1ccncc1
inactive: Potency [1] | Potency [2] | Potency [3] | Potency [4]

CCCCCCCCCCCCCCCCC(C(=O)O)C(O)(CC(=O)O)C(=O)O (stereo not drawn)
inactive: Potency [1] | Potency [2] | Potency [3] | Potency [4]

CC(=O)N[C@H]1[C@H]([C@H](O)[C@H](O)CO)OC(C(=O)O)=C[C@@H]1N=C(N)N
inactive: Potency [1] | Potency [2] | Potency [3] | Potency [4]

COC(=O)[C@@H](N)Cc1ccc(O)c(O)c1
inactive: Potency [1] | Potency [2] | Potency [3] | Potency [4]

COc1cc(C(=S)N2CCOCC2)ccc1O
inactive: Potency [1] | Potency [2] | Potency [3] | Potency [4]

CCOC(=O)Cn1cccc1-c1nc(-c2ccc(OC)cc2)c(-c2ccc(OC)cc2)s1
inactive: Potency [1] | Potency [2] | Potency [3] | Potency [4]

CC1CC(OC(=O)C(O)c2ccccc2)CC(C)(C)N1C (stereo not drawn)
inactive: Potency [1] | Potency [2] | Potency [3] | Potency [4]

COc1ccccc1N1CCN(CCCNc2cc(=O)n(C)c(=O)n2C)CC1
inactive: Potency [1] | Potency [2] | Potency [3] | Potency [4]

O=C(CCCCC(=O)Nc1c(I)cc(I)c(C(=O)O)c1I)Nc1c(I)cc(I)c(C(=O)O)c1I
inactive: Potency [1] | Potency [2] | Potency [3] | Potency [4]

CN1CCN(C2Cc3ccccc3Sc3ccc(Cl)cc32)CC1 (stereo not drawn)
inactive: Potency [1] | Potency [2] | Potency [3] | Potency [4]

OCC(O)CS (stereo not drawn)
inactive: Potency [1] | Potency [2] | Potency [3] | Potency [4]

C[N+]12CCC(CC1)C(OC(=O)C(O)(c1ccccc1)c1ccccc1)C2 (stereo not drawn)
inactive: Potency [1] | Potency [2] | Potency [3] | Potency [4]

COC1=C(OC)C(=O)C(CCCCCCCCCCO)=C(C)C1=O
inactive: Potency [1] | Potency [2] | Potency [3] | Potency [4]

CCc1cc(Cl)c(OC)c(C(=O)NC[C@@H]2CCCN2CC)c1O
inactive: Potency [1] | Potency [2] | Potency [3] | Potency [4]

CCCCOc1ccc(C(=O)CCN2CCCCC2)cc1
inactive: Potency [1] | Potency [2] | Potency [3] | Potency [4]

OC(CCCN1CCCCC1)(c1ccccc1)c1ccccc1
inactive: Potency [1] | Potency [2] | Potency [3] | Potency [4]

CCOC(=O)C(=O)c1csc(NC=O)n1
inactive: Potency [1] | Potency [2] | Potency [3] | Potency [4]

CCC(C(=O)OCCOCCN(CC)CC)c1ccccc1 (stereo not drawn)
inactive: Potency [1] | Potency [2] | Potency [3] | Potency [4]

O=C1c2ccccc2C(=O)C1c1ccccc1
inactive: Potency [1] | Potency [2] | Potency [3] | Potency [4]

Cc1c(Cn2ccnc2)c2ccccc2n1CCC(=O)O
inactive: Potency [1] | Potency [2] | Potency [3] | Potency [4]

CN1CCCCC1CCN1c2ccccc2Sc2ccc(S(C)=O)cc21 (stereo not drawn)
inactive: Potency [1] | Potency [2] | Potency [3] | Potency [4]

CC(C)(C)c1nnc(NS(=O)(=O)c2ccc(N)cc2)s1
inactive: Potency [1] | Potency [2] | Potency [3] | Potency [4]

CC1=C(C(=O)O)N2C(=O)[C@@H](NC(=O)[C@H](N)C3=CCC=CC3)[C@H]2SC1
inactive: Potency [1] | Potency [2] | Potency [3] | Potency [4]

CN(C(=O)CN(CCO)CC(=O)N(C)C(C)(C)Cc1ccccc1)C(C)(C)Cc1ccccc1
inactive: Potency [1] | Potency [2] | Potency [3] | Potency [4]

Nc1ccc(S(=O)(=O)Nc2cnc3ccccc3n2)cc1
inactive: Potency [1] | Potency [2] | Potency [3] | Potency [4]

CCOCCOC(=O)/C=C/c1ccc(OC)cc1
inactive: Potency [1] | Potency [2] | Potency [3] | Potency [4]

CCN(CC)CCOC(=O)C1(c2ccccc2)CCCC1
inactive: Potency [1] | Potency [2] | Potency [3] | Potency [4]

CC(C)(C)c1ccc(C(=O)CCCN2CCC(OC(c3ccccc3)c3ccccc3)CC2)cc1
inactive: Potency [1] | Potency [2] | Potency [3] | Potency [4]

NCCNC(=O)c1ccc(Cl)cn1
inactive: Potency [1] | Potency [2] | Potency [3] | Potency [4]

COc1ccc2cc(C=O)ccc2c1
inactive: Potency [1] | Potency [2] | Potency [3] | Potency [4]

CN(C)C/C=C(/c1ccc(Br)cc1)c1cccnc1
inactive: Potency [1] | Potency [2] | Potency [3] | Potency [4]

Nc1ccc(N=Nc2ccccc2)c(N)n1
inactive: Potency [1] | Potency [2] | Potency [3] | Potency [4]

NC(=O)C(=O)N/N=C/c1ccc([N+](=O)[O-])o1
inactive: Potency [1] | Potency [2] | Potency [3] | Potency [4]

CN(C)CCCN1c2ccccc2Sc2ccc(C(F)(F)F)cc21
inactive: Potency [1] | Potency [2] | Potency [3] | Potency [4]

O=Cc1ccccc1C=O
inactive: Potency [1] | Potency [2] | Potency [3] | Potency [4]

COc1cc(C(=O)NCCCCCC(=O)O)cc(OC)c1OC
inactive: Potency [1] | Potency [2] | Potency [3] | Potency [4]

C[N+]1(CC2COC(c3ccccc3)(c3ccccc3)O2)CCCCC1 (stereo not drawn)
inactive: Potency [1] | Potency [2] | Potency [3] | Potency [4]

CC1=C(C)C(=O)C(CCCCC#CCCCC#CCO)=C(C)C1=O
inactive: Potency [1] | Potency [2] | Potency [3] | Potency [4]

CC1CCc2cc(F)cc3c(=O)c(C(=O)O)cn1c23 (stereo not drawn)
inactive: Potency [1] | Potency [2] | Potency [3] | Potency [4]

CCn1ccnc1CC1COc2ccccc2O1 (stereo not drawn)
inactive: Potency [1] | Potency [2] | Potency [3] | Potency [4]

O=C(O)CCC(=O)c1ccc(-c2ccccc2)cc1
inactive: Potency [1] | Potency [2] | Potency [3] | Potency [4]

CC(=O)N(CC(O)CN(C(C)=O)c1c(I)c(C(=O)NCC(O)CO)c(I)c(C(=O)NCC(O)CO)c1I)c1c(I)c(C(=O)NCC(O)CO)c(I)c(C(=O)NCC(O)CO)c1I (stereo not drawn)
inactive: Potency [1] | Potency [2] | Potency [3] | Potency [4]

CCN(CC)CC1CCCCN1CC(=O)N1c2ccccc2C(=O)Nc2cccnc21 (stereo not drawn)
inactive: Potency [1] | Potency [2] | Potency [3] | Potency [4]

CC(C)OC(=O)C(C(=O)OC(C)C)=C1SC=CS1
inactive: Potency [1] | Potency [2] | Potency [3] | Potency [4]

Cc1cc2c(OCC(CNC(C)(C)C)OC(=O)c3ccccc3)cccc2[nH]1 (stereo not drawn)
inactive: Potency [1] | Potency [2] | Potency [3] | Potency [4]

CCN[C@@H]1C[C@H](N)[C@@H](OC2OC(CN)=CCC2N)[C@H](O)[C@H]1O[C@H]1OC[C@](C)(O)[C@H](NC)[C@H]1O (stereo partly drawn)
inactive: activity change, negative = inhibition [1] -2.08% [at 0.757 µM] | activity change, negative = reduced viability [2] -5.5% [at 0.757 µM] | activity change, negative = lower viability [3] 0.253% [at 0.757 µM] | activity change, negative = inhibition [4] 10% [at 0.757 µM]

CN(C)CCOC(c1ccccc1)c1ccc(Br)cc1 (stereo not drawn)
inactive: Potency [1] | Potency [2] | Potency [3] | Potency [4]

CC1(C)O[C@@H]2C[C@H]3[C@@H]4C[C@H](F)C5=CC(=O)C=C[C@]5(C)[C@H]4[C@@H](O)C[C@]3(C)[C@]2(C(=O)CO)O1
inactive: Potency [1] | Potency [2] | Potency [3] | Potency [4]

Cn1c(=O)c2c(ncn2C)n(C)c1=O
inactive: Potency [1] | Potency [2] | Potency [3] | Potency [4]

NS(=O)(=O)c1cc2c(cc1Cl)NC(C1CC3C=CC1C3)NS2(=O)=O (stereo not drawn)
inactive: Potency [1] | Potency [2] | Potency [3] | Potency [4]

Cn1cc(C(=O)[C@@H]2CCc3nc[nH]c3C2)c2ccccc21
inactive: Potency [1] | Potency [2] | Potency [3] | Potency [4]

CCCCCCCCNC(C)C(O)c1ccc(SC(C)C)cc1 (stereo not drawn)
inactive: Potency [1] | Potency [2] | Potency [3] | Potency [4]

Oc1c(Cl)cc(Cl)c2cccnc12
inactive: Potency [1] | Potency [2] | Potency [3] | Potency [4]

Cc1cccc(N(C)C(=S)Oc2ccc3ccccc3c2)c1
inactive: Potency [1] | Potency [2] | Potency [3] | Potency [4]

OC[C@H]1O[C@@H](O[C@@H]2[C@@H](CO)O[C@](O)(CO)[C@H]2O)[C@H](O)[C@@H](O)[C@H]1O
inactive: Potency [1] | Potency [2] | Potency [3] | Potency [4]

OC(CCN1CCCCC1)(c1ccccc1)c1ccccc1
inactive: Potency [1] | Potency [2] | Potency [3] | Potency [4]

O=C(CN1CCN(Cc2ccc3c(c2)OCO3)CC1)N1c2ccccc2Sc2ccccc21
inactive: Potency [1] | Potency [2] | Potency [3] | Potency [4]

Cc1ccc(C(=O)Nc2ccc(S(=O)(=O)O)c3cc(S(=O)(=O)O)cc(S(=O)(=O)O)c23)cc1NC(=O)c1cccc(NC(=O)Nc2cccc(C(=O)Nc3cc(C(=O)Nc4ccc(S(=O)(=O)O)c5cc(S(=O)(=O)O)cc(S(=O)(=O)O)c45)ccc3C)c2)c1
inactive: Potency [1] | Potency [2] | Potency [3] | Potency [4]
